Laboratory results: the supplement of paper PMC11417369
± gives the standard deviation of the averaged measurements. Whole data set: some 25,000 sequences, median “ln(normalized median fluorescence intensity)” near 7.9, cut for the highest 2% near 11. Only a selection was taken, and the highest values are over-represented in it overall.

tested on: PfAP2-I AP2 domain 3 (GST-tagged); assay: gcPBM binding intensity (ln(normalized median fluorescence intensity)); higher = stronger DNA binding
How it was run: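 Binding intensity is defined as the maximum Masliner-normalised natural-log median intensity across replicate spots for either probe orientation. It was measured on an Agilent 4 × 180k array of primer-extended double-stranded 36-bp intergenic genomic probes and negative controls, to which GST-tagged P. falciparum DNA-binding domains made in E. coli were applied for 1 h in 1× PBS with 1% milk, 0.2 mg/ml BSA, 0.5% salmon testes DNA and 0.03% Triton X-100. Detection was by Alexa488 anti-GST antibody and scanning at 488 nm.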

Sequence | gcPBM binding intensity (ln)
AAATAAGAAAAAGCGCGTACACATAACATTTTTATA [XGTACX_site8807] | 7.82 ± 0.54
TAAATCATTTATTAAGTGCAATATTCTTTTTGAGAT | 10.3 ± 0.28
TTATTTATTTATATAGTGCAATAAACACATAAATAG | 10.8 ± 0.47
AATATAAATAAAAACACACACAATGGTACATATATA [CACACA_site3671] | 7.84 ± 0.54
AAATTTAATTTTATATCACACATTAAATTTTAATGG [CACACA_site4251] | 7.65 ± 0.58
TACTATTTTTATAATACACACATATATTTGTGATAT [CACACA_site1775] | 7.84 ± 0.44
TGTGTCCATTGAACAGTGCAATAAAAACTTTTACAT | 11.2 ± 0.59
TATAATATGACAAGAAGTACATATATTTACATATAT [XGTACX_site1571] | 7.54 ± 0.29
AAATTTATGTGTGCCTGTACATATCAAAGATTTAAG [XGTACX_site8547] | 7.93 ± 0.34
CTTTTTTTTTTTTTTGCACACACATATATAAATATA [CACACA_site3950] | 9.74 ± 0.042
ACATACATATGTAAATGTACAAAATATCCATAGATT [XGTACX_site2782] | 7.54 ± 0.77
TATAATGTATGTAGTGCACACCTCTATAATATATTA [CACACA_site8560] | 10.9 ± 0.64
ATTACAATATATACGTGTACATATTACCACCGCTAC [XGTACX_site2308] | 8.46 ± 0.7
TGAAAAATGTAATGCTCACACATATATATATATATA [CACACA_site5213] | 9.41 ± 0.24
CAAAAAACAACAGATCGTACAAAATATTATATATAT [XGTACX_site2285] | 8.12 ± 0.67
ATAATTATTAATATAGTGCATTGGCATAATAATATA [GTGCAC_site9810] | 9.89 ± 0.2
ATACTAACATTTTTTTGTACATATAACTATAAAATA [XGTACX_site1033] | 8.09 ± 0.47
TATAAAAATATTTCTACACACATTAATATATATATA [CACACA_site1150] | 8.97 ± 0.042
ACTTTTATTCGCTTACGTACATATATTATATATTAT [XGTACX_site4459] | 8.75 ± 0.55
ACATAAATATAAACGTGTACATATATAAATATATAT [XGTACX_site7293] | 8.06 ± 0.26
TGAGCACAAATACAGGTGCATATAAAATATATGACG | 10.3 ± 0.3
ACAAAAAAAAACGTGGTGCATTAATAATATTGTATA [GTGCAC_site9469] | 11.7 ± 0.3
TATATATATATATGTGCACACATAATAAAAAAAAAA [CACACA_site3830] | 10.55 ± 0.035

Sequence | gcPBM binding intensity (ln)
TAATAATTTATAATAGTGCATTTGATTTTAAAAATA | 9.81 ± 0.51
CATATAAAAAATATGGTGCAGTTTTTTTTTTTTTTT | 10.2 ± 0.23
TTTTTAAAATATTTAACACACAATTATAATGCATAA [CACACA_site3932] | 8.885 ± 0.035
AATATACATAACAAGGTGCAAAAAATATTGTTCATA [GTGCAC_site9499] | 10.4 ± 0.26
ATCATTTTTAATAAATGTACAAGTTTTAAAAAAAAA [XGTACX_site7340] | 7.7 ± 0.6
TATTAACAAATTTATGTGCACTGAGGACAAATATAT | 10.96 ± 0.085
TTTTTTTTTTTTGAAGTGCATTACTTTTTTTGTATT [GTGCAC_site9811] | 11 ± 0.44
ATATATATATATATAGTGCATAAAATAAGTTTCTAA | 10.8 ± 0.21
GTACATTATATATATACACACATACATAATAAAGAA [CACACA_site5528] | 8.12 ± 0.23
ACAAAACGAACATACGCATGTGTGTACATTAATATA [TGCATGCA_site922] | 8.14 ± 0.099
TTCAAAAGATATATCGTGCACATATATATGATGAAA | 11.155 ± 0.007
ACGGAAAAAGAAAAGGTGCATATGGACACAATATAT | 10.85 ± 0.099
AATTGAAAAATCAGCACACACACAAATACATACATA [CACACA_site3232] | 8.09 ± 0.4
GATATAATGTGTTTGGTATTCTTGATAGATAGTTTT [CACACA_negctrl_site1711] | 7.7 ± 0.47
AATAATATATATATATATATATATAGATATGTATAT [GTGCAC_negctrl_site653] | 8.04 ± 0.25
AATAAATTAGAAGGATGTACTTTGTTTAATATAGAG [XGTACX_site1943] | 7.83 ± 0.37
TATTATATTTGTATGTGTACTTATATGGTTGTAATA [XGTACX_site4548] | 7.87 ± 0.26
ATAATAAAAAAAAATGCACACATATATATATATATA [CACACA_site8766] | 9.59 ± 0.47
TATATTAATAAAGGTACTACACGGAAATGGAAATAT [XGTACX_site7760] | 8.58 ± 0.67
GGAAGCTAATTACACACATGCATATTTTTTTTTCAA [TGCATGCA_site548] | 8.16 ± 0.83
ATGTTATTAATAATTGCACACATTTTTTTTTTTTTT [CACACA_site3920] | 9.12 ± 0.23
AAAAAAAAAATATATTGTACAATATTGTAGCTATAT [XGTACX_site7180] | 7.67 ± 0.49
TGCAATTTAATATGAGTGCATATATTGAGAAAATAC | 10.04 ± 0.035
